TDP1 inh: blocks human tyrosyl-DNA phosphodiesterase 1 | 350,000 tested, 0.28% active | Potency, µM (titrated, usually from 130 µM), for inactives: at the highest dose activity change, negative = inhibition, usual class: inhibitors | Q9NUW8 | AID 485290 | recombinant TDP1, AlphaScreen DNA substrate cleavage; note: potency is the fitted concentration of half-maximal effect; % is set by controls: 0 for no effect and ±100 for the full control effect; nearly all actives have a fitted effect of over 40% in size
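AlphaScreen read-out: signal falls as enzyme removes the 3' tyrosine-FITC from a 5'-biotinylated DNA oligo (15 nM, 5 min, RT). Enzyme was E. coli-made recombinant Tdp1 at 1 nM, exposed to compound for 15 min beforehand; beads 10 ug/ml, 10 min.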
HP1b binding inh: HP1-beta chromodomain-methylated histone interaction inhibition; P83916; Potency, µM (series often up to 114 µM), inactives show at the top dose activity change, negative = inhibition, most hits filed as inhibitors; AlphaScreen HP1-beta / biotin-H3K9me3 peptide binding; AID 540317; 390,000 tested, 0.56% active; note: potency is the fitted concentration of half-maximal effect; nearly all actives have a fitted effect of over 70% in size
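AlphaScreen: HP1-beta (50 nM) preformed 30 min with biotin-H3(1-18)K9me3 peptide (50 nM) in PBS pH 7.4, 0.01% Tween-20. Compound added for 30 min at RT, then streptavidin donor/nickel chelate acceptor beads (10 ug/mL) for 30 min.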
BAZ2B block: blocks human BAZ2B; Potency, µM (series often up to 114 µM), for inactives: at the highest dose activity change, negative = inhibition, actives largely listed as inhibitors; Q9UIF8; 360,000 tested, 4.4% active; AlphaScreen BAZ2B-H3K14Ac peptide displacement; note: potency is the fitted concentration of half-maximal effect; % is set by controls: 0 for no effect and ±100 for the full control effect; nearly all actives have a fitted effect of over 60% in size
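Complex of BAZ2B and biotin-H3K14Ac (50 nM apiece) forms over 30 min at RT, then faces library compounds up to 110 uM for another 30 min; AlphaScreen beads added, 20 min dark incubation, luminescence read.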
Six1-Eya2 blk: blocks human Six1 binding to Eya2 | 360,000 tested, 0.56% active | AlphaScreen GST-Six1/His-Eya2 binding, biochemical; hits give low values | activity change, % (no concentration beside the values) | Q15475+O00167; in the data active = activity change below about -65%; inconclusive = mostly about -30% to -63%; note: % is set by controls: 0 for no effect and ±100 for the full control effect
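Compounds are tested against tagged Six1 and Eya2 proteins bridged by glutathione donor and nickel acceptor beads; after a one-hour incubation at 37 °C without light, AlphaScreen emission is recorded.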
JMJD2A Tudor inh: JMJD2A Tudor domain (human) inhibition | O75164 | AlphaScreen JMJD2A-Tudor / H3K4me3 peptide binding | Potency, µM (highest dose often 114 µM), for the others: at the top dose activity change, negative = inhibition, hits mostly inhibitors | 390,000 tested, 4.4% active; note: potency is the fitted concentration of half-maximal effect; % is set by controls: 0 for no effect and ±100 for the full control effect; nearly all actives have a fitted effect of over 50% in size
Target sequence (O75164 whole entry, looked up, the tested form may be a part): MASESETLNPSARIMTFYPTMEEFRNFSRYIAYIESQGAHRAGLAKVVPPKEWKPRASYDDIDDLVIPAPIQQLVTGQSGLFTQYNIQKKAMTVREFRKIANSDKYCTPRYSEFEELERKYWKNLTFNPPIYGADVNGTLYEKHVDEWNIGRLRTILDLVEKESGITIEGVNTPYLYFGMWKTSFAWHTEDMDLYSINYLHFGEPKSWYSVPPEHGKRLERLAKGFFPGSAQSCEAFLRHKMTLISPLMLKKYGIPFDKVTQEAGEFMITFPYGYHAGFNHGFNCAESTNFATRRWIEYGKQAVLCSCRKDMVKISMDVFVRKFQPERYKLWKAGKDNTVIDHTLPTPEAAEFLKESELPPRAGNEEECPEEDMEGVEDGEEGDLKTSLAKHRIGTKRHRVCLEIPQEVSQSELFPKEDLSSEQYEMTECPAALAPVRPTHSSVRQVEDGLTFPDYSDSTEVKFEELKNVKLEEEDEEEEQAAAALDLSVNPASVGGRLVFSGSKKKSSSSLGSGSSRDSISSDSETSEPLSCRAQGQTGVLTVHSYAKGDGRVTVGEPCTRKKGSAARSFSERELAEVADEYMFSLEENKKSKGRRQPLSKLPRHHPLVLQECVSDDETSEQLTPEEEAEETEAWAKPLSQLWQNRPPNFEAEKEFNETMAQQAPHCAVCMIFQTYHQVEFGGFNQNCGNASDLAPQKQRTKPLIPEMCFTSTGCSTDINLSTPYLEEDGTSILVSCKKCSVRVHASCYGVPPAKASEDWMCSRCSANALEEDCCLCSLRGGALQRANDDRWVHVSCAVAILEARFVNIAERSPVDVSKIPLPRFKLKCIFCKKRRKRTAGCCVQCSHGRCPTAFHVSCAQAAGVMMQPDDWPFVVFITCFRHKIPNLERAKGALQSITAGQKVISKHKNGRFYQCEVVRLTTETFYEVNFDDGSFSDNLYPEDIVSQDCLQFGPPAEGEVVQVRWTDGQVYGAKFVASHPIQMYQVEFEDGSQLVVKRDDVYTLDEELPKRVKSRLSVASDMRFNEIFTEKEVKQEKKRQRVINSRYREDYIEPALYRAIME
CtBP-E1A inh: inhibitors of CtBP/E1A interaction | 340,000 tested, 0.49% active | activity change, % (concentration not given with the values) | AID 651724 | AlphaScreen GST-E1A/His-CtBP binding, 1536-well; hits give low values; in the data active = activity change below about -65%; inconclusive = mostly about -30% to -63%; note: % is set by controls: 0 for no effect and ±100 for the full control effect
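GST-E1A and His-tagged CtBP (125 nM each as 5X stock) were preincubated with pin-transferred compound for 2 h at 37 °C in the dark, then glutathione donor and nickel acceptor beads were added for 1 h before AlphaScreen reading.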
* marks the source's active call; other numbers are inactive results; ? = inconclusive; . = no result shown; [ ] = dose if it differs, or a comment. A selection: hits, their analogues and other compounds. The true share with any hit is near 5.3%. Unless noted, calls come from the whole dose curve; as a rule, active = well fitted inhibition curve with a large enough effect; inconclusive = small, poorly fitted or top-dose-only effect; inactive = no such curve, though single readings can be large or run the other way.

SMILES	TDP1 inh	HP1b binding inh	BAZ2B block	Six1-Eya2 blk	JMJD2A Tudor inh	CtBP-E1A inh
CCCCOc1ccc(C(=O)NCCc2ccccc2)cc1	2.4%	43.1%	-34.7%	2.8	7.0%	.
Cc1cccc(/C=C/C(=O)c2cc(Br)ccc(=O)c2O)c1	7.8%	?	44.7µM*	-16.2	?	0.0
Cc1cccc2c(=O)cc(CSc3ccccc3NC(=O)c3cccc(F)c3)[nH]c12	0.0%	24.8%[57 µM]	4.7%	.	-1.9%	.
O=C1CC(c2ccc(Cl)cc2)CC(=O)C1CS(=O)(=O)c1ccccc1 (stereo unspecified)	2.5%	-24.5%	79.4µM*	-0.7	-15.8%[11.4 µM]	.
COC(=O)c1ccc(NC(=O)CSc2nc(C)cc(C)c2C(=O)Nc2ccccc2)cc1	3.6%	13.5%	5.8%	.	-15.9%	.
Nc1ccccc1Nc1cc(-c2ccccc2)[nH]n1	7.7%	?	39.8µM*	-8.1	50.1µM*	-1.2
Cc1cccc(-c2noc(CN(C(=O)c3ccccc3Cl)C(C)C)n2)c1	6.1%	81.0%	10.4%	.	11.5%	.
Cc1cc(Br)ccc1NCc1ccccn1	-4.8%	15.8µM*	15.8µM*	-2.0	3.16µM*	5.3
Cc1cc2ccccc2cc1CN1CCCCC1	3.5%	42.5%	-6.1%	-4.8	0.0%	.
COc1ccc(/C=N/NC(=O)CN2CCN(Cc3ccccc3)CC2)cc1Br	2.6%	-7.7%	-21.5%	-2.2	-20.7%	-7.9
Oc1ccccc1CNc1cccc2cccnc12	7.3%	-11.1%	-37.3%	?	?	?
Oc1ccc(Cc2ccccc2)c2cccnc12	.	34.1%	.	-75.3*	79.4µM*	-92.1*
Cc1cc(NC(=O)CSc2ccc3nnc(-c4cccs4)n3n2)no1	0.0%	48.9%	11.1%	?	-12.4%	-67.6*
Cc1ccc(Nc2nc(N)nc(CN3CCN(Cc4ccc5c(c4)OCO5)CC3)n2)cc1C	7.6%	-5.1%	39.8µM*	-2.5	?	-16.8
COc1ccc(C(=O)c2sc(Nc3ccccc3)nc2N)cc1OC	.	-24.0%	-32.5%	-22.1	?	-9.8
CCC(=O)OCCNc1cc(Sc2nc3ccccc3s2)c2nonc2c1[N+](=O)[O-]	9.0%	?	-32.5%	-5.1	-34.0%	0.1
CC(/C=C1\SC(=S)N(C(C(=O)O)C(C)C)C1=O)=C\c1ccccc1 (stereo unspecified)	6.1%	7.6%	25.1µM*	-1.5	?	2.9
CCCC(=O)Nc1cc(C)c(NC(=O)c2ccccn2)cn1	5.9%	36.7%	50.1µM*	-27.2	?	-17.4
O=[N+]([O-])c1ccccc1/C=N/n1c(-c2cccnc2)n[nH]c1=S	8.0%	9.0%	-26.7%	5.9	2.24µM*	-15.3
CN(CP(=O)(O)CN(C)S(C)(=O)=O)S(C)(=O)=O	0.0%	8.9%	89.1µM*	12.8	50.1µM*	-2.7
CCOC(=O)COn1c(=O)c(-c2ccc(Cl)cc2)[n+]([O-])c2ccccc21	.	25.7%	3.0%	4.7	-8.9%	-1.8
Cc1cccc(C)c1NC(=O)C1(N(Cc2ccco2)C(=O)CC2NC(=O)NC2=O)CCCCC1 (stereo unspecified)	5.4%	51.9%	4.3%	3.9	-6.1%	2.8
COc1cccc(/C=C2\SC(=S)N(C(C)C(=O)NC3C=CS(=O)(=O)C3)C2=O)c1 (stereo unspecified)	5.5%	-18.7%	39.8µM*	-4.4	?	-18.8
CO[C@@H]1COC(=O)C/C=C\[C@H](C)[C@H](OC)COC(=O)[C@H](C)NC(=O)C/C=C\[C@H]1C	5.8%[21 µM]	.	.	.	.	.
COc1ccc(CN2CCOCCOCCOCC2)cc1	-1.2%	28.0%	-0.4%	0.9	6.9%	4.3
SMILES	TDP1 inh	HP1b binding inh	BAZ2B block	Six1-Eya2 blk	JMJD2A Tudor inh	CtBP-E1A inh
O=C(NCc1ccco1)c1cccnc1-c1nc2ccccc2s1	-51.4%	?	-33.7%	-6.7	79.4µM*	4.1
Cc1nn(-c2ncc(C(F)(F)F)cc2Cl)c(=O)n1-c1ccc(F)cc1	3.6%	9.9%	-12.3%	4.7	50.1µM*	15.8
COc1ccc(S(=O)(=O)N(CCc2ccccc2)CC(=O)Nc2cc(C)ccc2C)cc1	2.9%[2.28 µM]	37.1%	1.6%	.	0.3%	.
COc1ccc(C2C(C(=O)OC(C)C)=C(C)N=c3s/c(=C\c4cccs4)c(=O)n32)cc1 (stereo unspecified)	-2.0%	-4.7%	?	4.1	-30.2%	-0.5
CC1=C(O)C(=O)C(C2=C(O)C(=O)C(C)=C(O)C2=O)=C(O)C1=O	.	?	.	-91.8*	0.708µM*	-84.7*
CC1CCCCN1c1cc2c(cc1F)c(=O)c(S(=O)(=O)c1ccccc1)cn2Cc1ccccc1 (stereo unspecified)	3.7%	49.0%	6.2%	.	-25.4%	.
CC1(c2ccc([N+](=O)[O-])cc2)NC(=O)N(CC(=O)Nc2ccc(N3CCCCC3)cc2)C1=O (stereo unspecified)	.	?	35.5µM*	-25.4	?	-11.0
Cc1cc2nc(-c3ccc(NC(=O)c4ccccc4F)cc3)oc2cc1C	3.1%[12.3 µM]	5.7%	1.8%	.	-13.4%	.
O=C(CC(=O)NCCc1ccccc1)NCCc1ccccc1	9.2%	13.4%	-19.8%	3.5	-12.1%	7.9
O=c1c(N2CCc3ccccc3C2)csc2ccc(Br)cc12	6.5%	50.0%[57 µM]	1.1%	.	-4.8%	.
CCOC(=O)N1CCC(N2Cc3cccc(C(=O)Nc4cc(F)ccc4F)c3C2=O)CC1	-1.0%	36.4%	10.4%	-0.6	-7.7%	-6.1
N=C1/C(=C\c2ccc(-c3cccc(C(=O)O)c3)o2)C(=O)N=C2SC=C(c3ccccc3)N12	50.1µM*	?	22.4µM*	-14.8	-20.6%[11.4 µM]	?
CCn1c(=O)c2sccc2n2c(CCCC(=O)Nc3ccc(Oc4ccccc4)cc3)nnc12	7.7%	46.1%	-0.4%	.	5.9%	.
